The text below walks through data of the supplement of paper PMC7411640.

Structures can show the parent of a compound that is named as a salt.

The subject of the assay is MDA-MB-468. Nature of the assay: phospho-S6 immunofluorescence (DAPI-normalised), per-plate z-score; higher = higher phospho-S6 signal (less pathway suppression). The settings on record: co-treatment: lapatinib 1 uM; 24 h. The protocol: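 GPCR-targeted compound library (MedChemExpress HY-L006) tested on MDA-MB-468 PTEN-null TNBC cells in 384-well plates at 0.1, 1 or 10 uM, combined with vehicle, GDC0941 450 nM or lapatinib 1 uM, for 24 h. Phospho-S6 (S240/244) immunofluorescence normalised to DAPI and expressed as a per-plate z-score; values are the mean of biological triplicates.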
On to `CN1CCN(CCc2ccc(Cl)c(Cl)c2)CC1` [BD1063 (dhydrochloride)] (compound 10 µM), for which the “phospho-S6 immunofluorescence (z-score)” value was -1.56.

`C[C@H]1C[C@H]2[C@@H]3CCC4=CC(=O)C=C[C@]4(C)[C@H]3C(=O)C[C@]2(C)[C@@]1(O)C(=O)CO` [Meprednisone] (compound 10 µM): the “phospho-S6 immunofluorescence (z-score)” value was -0.5.

As to `COc1cc(NC(=O)c2ccccn2)ccc1Cl` (compound 10 µM), the “phospho-S6 immunofluorescence (z-score)” value was -0.21.

In the case of `CCCN(CCc1cccs1)[C@H]1CCc2c(O)cccc2C1` [Rotigotine (Hydrochloride)] (compound 10 µM), the “phospho-S6 immunofluorescence (z-score)” value came to 0.3.

As to `CC1(C)O[C@@H]2C[C@H]3[C@@H]4CCC5=CC(=O)C=C[C@]5(C)[C@@]4(F)[C@@H](O)C[C@]3(C)[C@]2(C(=O)CO)O1` [Triamcinolone (acetonide)] (compound 10 µM), the “phospho-S6 immunofluorescence (z-score)” value was determined as 1.39.

For the molecule `CN(C)C(=O)CCSC(SCCC(=O)O)c1cccc(/C=C/c2ccc3ccc(Cl)cc3n2)c1` (stereo unspecified) [MK-571 (sodium salt)] (compound 10 µM), the “phospho-S6 immunofluorescence (z-score)” value was found to be 0.9.

Take `CCC(=O)O[C@]1(C(=O)CCl)[C@@H](C)C[C@H]2[C@@H]3CCC4=CC(=O)C=C[C@]4(C)[C@@]3(F)[C@@H](O)C[C@@]21C` [Clobetasol propionate] (compound 10 µM): the “phospho-S6 immunofluorescence (z-score)” value was -0.09.

As to `Cc1cc(NC(=O)NCCN2CCC(O)(Cc3ccccc3)CC2)c2ccccc2n1` [Palosuran] (compound 10 µM), the “phospho-S6 immunofluorescence (z-score)” value is -2.21.

For `CN1CCC(=C2c3ccccc3C=Cc3ccccc32)CC1` [Cyproheptadine (hydrochloride)] (compound 10 µM), the “phospho-S6 immunofluorescence (z-score)” value is -1.26.

For the molecule `COC(=O)[C@H](c1ccccc1Cl)N1CCc2sccc2C1` [Clopidogrel (hydrogen sulfate)] (compound 10 µM), the “phospho-S6 immunofluorescence (z-score)” value was -1.03.

Consider `c1cc(CN2CCCNCCNCCCNCC2)ccc1CN1CCCNCCNCCCNCC1` [Plerixafor (octahydrochloride)] (compound 10 µM), for which the “phospho-S6 immunofluorescence (z-score)” value was 0.37.

Consider `CCN(CCCCOC(=O)c1ccc(OC)c(OC)c1)C(C)Cc1ccc(OC)cc1` (stereo unspecified) [Mebeverine (hydrochloride)] (compound 10 µM), for which the “phospho-S6 immunofluorescence (z-score)” value was 0.05.

On to `CC(C)(C)NCC(O)c1cc(O)cc(O)c1` (stereo unspecified) [Terbutaline (sulfate)] (compound 10 µM), for which the “phospho-S6 immunofluorescence (z-score)” value is 1.51.

Consider `Cc1[nH]cnc1CN1CCc2c(c3ccccc3n2C)C1=O` [Alosetron (Hydrochloride)] (compound 10 µM), for which the “phospho-S6 immunofluorescence (z-score)” value is -0.22.

In the case of `CCN(CC)Cc1ccc(C(=O)N(CCc2ccccc2OC)[C@@H]2CCNC2)cc1` (compound 10 µM), the “phospho-S6 immunofluorescence (z-score)” value stood at 0.1.

Take `COc1ccc2c(c1)c(CC(=O)N1CCOCC1)c(C)n2C(=O)c1ccc(Cl)cc1` (compound 10 µM): the “phospho-S6 immunofluorescence (z-score)” value was -6.12.

On to `Cc1nc(C(=O)N2CCC[C@H]2Cc2nnc(-c3ccccc3)o2)c(-c2ccccc2F)s1` (compound 10 µM), for which the “phospho-S6 immunofluorescence (z-score)” value came to 0.29.

Take `CN1CCN2c3ccccc3Cc3ccccc3C2C1` (stereo unspecified) [Mianserin (hydrochloride)] (compound 10 µM): the “phospho-S6 immunofluorescence (z-score)” value was -0.76.

For the molecule `C[C@@H]1CCCN1CCc1cc2cc(-c3ccc(C#N)cc3)ccc2o1` (compound 10 µM), the “phospho-S6 immunofluorescence (z-score)” value was -4.56.

As to `C[N+](C)(C)CCOC(N)=O` [Carbamoylcholine (chloride)] (compound 10 µM), the “phospho-S6 immunofluorescence (z-score)” value was determined as 0.02.

As for `CCN1CCC[C@H]1CNC(=O)c1cc(S(N)(=O)=O)ccc1OC` [Levosulpiride] (compound 10 µM), the “phospho-S6 immunofluorescence (z-score)” value is 0.89.

For the molecule `c1ccc(CN(CC2=NCCN2)c2ccccc2)cc1` [Antazoline (hydrochloride)] (compound 10 µM), the “phospho-S6 immunofluorescence (z-score)” value was 0.23.

As for `CN1C2CCCC1CC(NC(=O)c1nn(C)c3ccccc13)C2` (stereo unspecified) [Granisetron (Hydrochloride)] (compound 10 µM), the “phospho-S6 immunofluorescence (z-score)” value was 0.62.

For the molecule `Cc1ccccc1C(=O)Nc1ccc(C(=O)N2CCCC(O)c3cc(Cl)ccc32)c(C)c1` (stereo unspecified) [Tolvaptan] (compound 10 µM), the “phospho-S6 immunofluorescence (z-score)” value was -1.6.

Turning to `COc1cc(/C=C/C(=O)O)ccc1O` [Ferulic acid (sodium)] (compound 10 µM), the “phospho-S6 immunofluorescence (z-score)” value stood at 0.36.

As to `CC(C)(C)C1CCC(N(Cc2ccc(C(=O)NCCC(=O)O)cc2)C(=O)Nc2ccc(OC(F)(F)F)cc2)CC1` (stereo unspecified) (compound 10 µM), the “phospho-S6 immunofluorescence (z-score)” value is -4.75.
